Screening results from PubChem.
In the library only some 5.8% were active in any assay of this set; here they are far more common.
TRPV1 potentiator: HTS Assay for Compounds that Act as Potentiators of the Vanilloid Receptor 1. TRPV1-expressing cells, Fluo-8 calcium influx, capsaicin EC20 potentiation. potentiation, % at 8.33 µM. hit rate 0.02% among 320,000. AID 540277, 2011; in the data active = potentiation above about 80%; inconclusive = between about 30% and that limit; note: 0% is about no effect
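Fluo-8 calcium influx in TRPV1-expressing cells, kinetic read (ex 480/em 520 nm). Compound added and read 3 min for agonist activity, followed by capsaicin at EC20 final and 2 min further read for enhancement.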
uPA surface inh: qHTS for Inhibitors of Cell Surface uPA Generation; cell surface uPA generation assay, qHTS; Potency, µM (titrated, usually from 38.3 µM), without a hit: at the highest dose activity change, negative = inhibition, usual class: inhibitors; hit rate 0.31% among 330,000; AID 540303, 2011; active = well fitted inhibition curve with a large enough effect; inconclusive = small, poorly fitted or top-dose-only effect; inactive = no such curve, though single readings can be large or run the other way; tested in mouse RAW 264.7 cells; note: potency is the fitted concentration of half-maximal effect; % is set by controls: 0 for no effect and ±100 for the full control effect; nearly all actives have a fitted effect of over 55% in size
Gal4-VP16 FLuc: VP16 counterscreen qHTS for inhibitors of ROR gamma transcriptional activity | AID 2546, 2010 | Potency, µM (series often up to 53.6 µM), without a hit: at the top dose activity, negative = inhibition, most hits filed as inhibitors | Drosophila S2 Gal4-VP16 UAS-luciferase, luminescence, 20 h | hit rate 3.5% among 310,000;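 note: Gal4-VP16 expression switched on by copper sulfate through the metallothionein promoter; potency is the fitted concentration of half-maximal effect; % is set by controls: 0 for no effect and ±100 for the full control effect; nearly all actives have a fitted effect of over 50% in size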
RORg inh: qHTS for inhibitors of ROR gamma transcriptional activity; Nuclear receptor ROR-gamma (Mus musculus), P51450; Drosophila S2 Gal4-RORgamma UAS-luciferase reporter, 20 h; Potency, µM (doses to about 53.6 µM), without a hit: at the highest dose activity change, negative = inhibition, most hits filed as inhibitors; hit rate 5.4% among 310,000; note: potency is the fitted concentration of half-maximal effect; % is set by controls: 0 for no effect and ±100 for the full control effect; nearly all actives have a fitted effect of over 60% in size
Target sequence (P51450 whole entry, looked up, the tested form may be a part): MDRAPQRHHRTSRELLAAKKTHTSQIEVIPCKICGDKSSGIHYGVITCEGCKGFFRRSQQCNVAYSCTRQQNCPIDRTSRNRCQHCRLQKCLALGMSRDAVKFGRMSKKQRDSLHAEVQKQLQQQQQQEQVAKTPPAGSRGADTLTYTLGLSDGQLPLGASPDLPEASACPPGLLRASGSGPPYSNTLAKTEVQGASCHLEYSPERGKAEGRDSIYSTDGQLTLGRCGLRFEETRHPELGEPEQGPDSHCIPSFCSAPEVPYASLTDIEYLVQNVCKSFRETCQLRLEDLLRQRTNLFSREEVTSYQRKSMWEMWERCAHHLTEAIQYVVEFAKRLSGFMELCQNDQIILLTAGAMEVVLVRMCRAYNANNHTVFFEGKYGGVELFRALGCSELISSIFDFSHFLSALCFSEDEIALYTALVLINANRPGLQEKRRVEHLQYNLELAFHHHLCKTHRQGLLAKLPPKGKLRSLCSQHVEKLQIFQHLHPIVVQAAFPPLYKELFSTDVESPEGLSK
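Compounds are pin-transferred onto Drosophila Schneider cells expressing a copper-inducible Gal4–ROR gamma transactivation domain fusion. After 1 hr, copper sulfate is added to 700 uM final; luciferase is read 20 hr later.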
TRPV1 agonist: HTS Assay for Compounds that Act as Agonists of the Vanilloid Receptor 1; TRPV1-expressing cells, Fluo-8 calcium influx, agonist mode; activation, % at 8.33 µM; hit rate 0.19% among 320,000; in the data active = activation above about 80%; inconclusive = between about 30% and that limit; note: 0% is about no effect
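Fluo-8 calcium influx in TRPV1-expressing cells, kinetic read (ex 480/em 520 nm). Compound added and read 3 min for agonist activity, followed by capsaicin at EC20 final and 2 min further read for enhancement.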
Starred values were filed as active, the others as inactive; [ ] = dose if it differs, or a comment. Unless noted, calls come from the whole dose curve; as a rule, active = well fitted curve in the direction sought with a large enough effect; inconclusive = small, poorly fitted or top-dose-only effect, or another doubt; inactive = no such curve, though single readings can be large; an effect the other way counts as inactive or inconclusive.

`CC(=O)N1c2ccc(S(=O)(=O)N3CCCC3C(=O)Nc3ccc(C)cc3)cc2CC1C` (stereo unspecified) gave TRPV1 potentiator 1, uPA surface inh -16%, Gal4-VP16 FLuc 2%, RORg inh -40% and TRPV1 agonist -3.
For CCN(CC)CC(=O)Nc1sc(C)c(C)c1C(=O)c1ccc(C)cc1 the results were TRPV1 potentiator -18, uPA surface inh 9%, Gal4-VP16 FLuc -7%, RORg inh 11µM* and TRPV1 agonist inconclusive.
Screening Cc1oc(-c2ccccc2Cl)nc1CN1CCCC1c1ccc(F)cc1 (stereo unspecified) returned TRPV1 potentiator -3, uPA surface inh 9%, Gal4-VP16 FLuc -11%, RORg inh 11µM* and TRPV1 agonist inconclusive.
For CCOC(=O)c1c(NC(=S)Nc2ccccc2)sc2c1CC(C)(C)SC2 the results were TRPV1 potentiator -2, uPA surface inh -3%, Gal4-VP16 FLuc 4µM*, RORg inh 2.8µM* and TRPV1 agonist -4.
`CCOC(=O)C1=C(CSc2nc(C)ccc2C#N)OC(N)=C(C#N)C1c1cccc(OC)c1OC` (stereo unspecified) gave TRPV1 potentiator 4, uPA surface inh -6%, Gal4-VP16 FLuc inconclusive, RORg inh 20µM* and TRPV1 agonist 1.
`CCOc1ccc(S(=O)(=O)n2cc(F)c(=O)[nH]c2=O)cc1` gave TRPV1 potentiator 6, uPA surface inh -13%, Gal4-VP16 FLuc -2%, RORg inh -6% and TRPV1 agonist 0.
`COc1cccc(CCc2ccccc2OCC[C@@H]2C[C@@H](O)CN2C)c1` gave Gal4-VP16 FLuc 3% and RORg inh 7.1µM*.
`Cc1ccc2c(c1)nnn2C1CCN(S(=O)(=O)c2ccc(C(=O)N3C(C)CCCC3C)cc2)CC1` (stereo unspecified) gave TRPV1 potentiator 0, uPA surface inh -7%, Gal4-VP16 FLuc 16µM*, RORg inh inconclusive and TRPV1 agonist 25.
`Cn1c(-c2sc(=S)n(-c3ccccc3)c2N)nc2ccccc21` gave TRPV1 potentiator 1, uPA surface inh 4%, Gal4-VP16 FLuc -2%, RORg inh 7.9µM* and TRPV1 agonist -1.
For Cc1cccc(NC(=O)c2cc3ccccc3oc2=O)c1 the results were TRPV1 potentiator 4, uPA surface inh 6%, Gal4-VP16 FLuc inconclusive, RORg inh 2.8µM* and TRPV1 agonist 0.
`CCCOc1ccc(C(=O)NC(=S)NNC(=O)c2c(-c3ccccc3)noc2C)cc1` gave TRPV1 potentiator -32, uPA surface inh 4%, Gal4-VP16 FLuc inconclusive, RORg inh 4µM* and TRPV1 agonist inconclusive.
Screening COc1ccccc1NC(=O)CCCC(=O)OC(C)C(=O)c1ccccc1 (stereo unspecified) returned TRPV1 potentiator inconclusive, Gal4-VP16 FLuc -5%, RORg inh inconclusive and TRPV1 agonist 5.
`O=C(NC(=S)N1CCOCC1)c1ccc([N+](=O)[O-])cc1` gave TRPV1 potentiator inconclusive, uPA surface inh -2%, Gal4-VP16 FLuc 2.2µM*, RORg inh 1.4µM* and TRPV1 agonist 0.
`COc1ccccc1N1CCN(C2CCCN(C(=O)c3ccsc3)C2)CC1` (stereo unspecified) gave uPA surface inh 6%.
Screening CC(=O)Nc1ccc(NC(=S)Nc2ccc(Br)cc2)cc1 returned uPA surface inh 5%, Gal4-VP16 FLuc 1% and RORg inh -22%.
For COc1cccc(C(=O)Nc2cccc(-c3nnc(-c4ccccc4)o3)c2)c1 the results were uPA surface inh -18%.
Screening Cc1n[nH]c(C)c1CCCCOc1ccccc1 returned TRPV1 potentiator 0, uPA surface inh 1%, Gal4-VP16 FLuc inconclusive, RORg inh 16µM* and TRPV1 agonist 2.
`Cc1noc(C)c1-c1nc(Nc2ccncc2)c2ccccc2n1` gave Gal4-VP16 FLuc -3% and RORg inh 8.9µM*.
CC1CCC(N2CCNCC2)CC1 (stereo unspecified) was read as TRPV1 potentiator -12, uPA surface inh 2%, Gal4-VP16 FLuc 0%, RORg inh -9% and TRPV1 agonist 4.
`CCC(O)CNC(=O)NC(=C(Cl)Cl)c1ccc(C)c(F)c1` (stereo unspecified) gave TRPV1 potentiator -8, uPA surface inh 10µM*, Gal4-VP16 FLuc inconclusive, RORg inh -43% and TRPV1 agonist 7.
`CCCCN(CC)S(=O)(=O)c1ccc(C(=O)Nc2nnc(COC)o2)cc1` gave TRPV1 potentiator -15, uPA surface inh -5%, Gal4-VP16 FLuc 3.2µM*, RORg inh 1.3µM* and TRPV1 agonist 4.
`CCOc1ccc(NC(=S)N/N=C(\C)Cc2ccc(OC)cc2)cc1` gave TRPV1 potentiator -5, uPA surface inh 2%, Gal4-VP16 FLuc inconclusive, RORg inh 12%[10 µM] and TRPV1 agonist -4.
Screening Cc1cc([N+](=O)[O-])nn1CC(=O)NNC(=S)Nc1ccc(F)cc1 returned uPA surface inh 1%, Gal4-VP16 FLuc inconclusive and RORg inh 14µM*.
Screening Cc1ccc(NC(=S)Nc2ccc3nc(-c4ccccn4)c(-c4ccccn4)nc3c2)cc1C returned TRPV1 potentiator 0, uPA surface inh -2%, Gal4-VP16 FLuc inconclusive, RORg inh 14µM* and TRPV1 agonist -1.
Cc1ccc(-c2nc(CS(=O)CC(=O)NCc3ccc(Cl)cc3)c(C)o2)cc1 (stereo unspecified) was read as TRPV1 potentiator 6, uPA surface inh -13%, Gal4-VP16 FLuc 0%, RORg inh 13µM* and TRPV1 agonist 11.
`COC(=O)N1CCC[C@@]2(CCN(C(=O)Nc3ccc(OC)cc3)C2)C1` gave Gal4-VP16 FLuc -3% and RORg inh 3%.
For COc1cc(/C=N/N2C(=O)c3ccccc3NC2(C)c2cccc([N+](=O)[O-])c2)cc(Br)c1O (stereo unspecified) the results were TRPV1 potentiator 16, uPA surface inh -10%, Gal4-VP16 FLuc -1%, RORg inh 43% and TRPV1 agonist 0.
For COCC1=C2c3ccccc3[C@H](C[N+](=O)[O-])C(C(=O)OC)(C(=O)OC)C[C@@H]2n2c(=O)n(-c3ccccc3)c(=O)n2C1 the results were Gal4-VP16 FLuc 2% and RORg inh 3%.
For O=C(OC1Cn2c(=O)ccc(=O)n2C1)c1ccccc1 the results were TRPV1 potentiator 28, uPA surface inh 0%, Gal4-VP16 FLuc -8%, RORg inh -20% and TRPV1 agonist 5.
CCOc1ccc(NC(=O)C(C)Oc2ccccc2C(=O)Nc2ccc(C)c(Cl)c2)cc1 (stereo unspecified) was read as TRPV1 potentiator 2, Gal4-VP16 FLuc -1%, RORg inh inconclusive and TRPV1 agonist -3.
For Cc1cc(C)nc(SCc2cn3c(C)cccc3n2)n1 the results were TRPV1 potentiator 4, uPA surface inh -1%, Gal4-VP16 FLuc 1%, RORg inh inconclusive and TRPV1 agonist 2.
O=C1C2C3C=CC(CO)(O3)C2C(=O)N1c1ccccc1-c1ccccc1 (stereo unspecified) was read as TRPV1 potentiator 27, uPA surface inh inconclusive, Gal4-VP16 FLuc 2.2µM*, RORg inh 1.8µM* and TRPV1 agonist 0.
Screening Cc1cc(C)n(-c2nnc(NC(C)(C)C)nn2)n1 returned TRPV1 potentiator 5, uPA surface inh -6%, Gal4-VP16 FLuc -4%, RORg inh -7% and TRPV1 agonist 2.
